GRP78 ERSR act = induces the endoplasmic reticulum stress response in human glioma cells | U87-MG GRP78 promoter luciferase reporter, 16 h | Potency, µM, for inactives: at the top dose activation, actives largely listed as activators | 420,000 tested, 0.02% active; note: series mostly up to about 76 µM; % of control where 0% means no effect; nearly all actives have a fitted effect of over 35% in size
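Stably transfected U87-MG glioma cells carrying a GRP78-based luciferase sensor; 16 h compound incubation. Luminescence end-point read 10 min after Bright-Glo addition at room temperature.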
ALOX12 inh = blocks human arachidonate 12S-lipoxygenase. purified 12hLO, xylenol orange hydroperoxide absorbance. Potency, µM (titrated, usually from 108 µM), for the others: at the top dose activity change, negative = inhibition, hits mostly inhibitors. 580,000 tested, 1.1% active. AID 1671190; note: % is set by controls: 0 for no effect and ±100 for the full control effect
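Purified human 12hLO at 150 nM in 25 mM Hepes, 0.01% Triton X-100, pH 7.0, preincubated 15 min at room temperature with compound. Reaction started with 40 uM arachidonic acid, 30 min at room temperature. Hydroperoxide measured by Fe-xylenol orange, 573/405 nm absorbance ratio.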
G9a inh = G9a (human) methyltransferase inhibition. Q96KQ7. G9a H3K9 monomethylation, AlphaScreen, 2 h. Potency, µM (series often up to 102 µM), inactives show at the highest dose activity, negative = inhibition, usual class: inhibitors. 350,000 tested, 8.8% active; note: % is set by controls: 0 for no effect and ±100 for the full control effect; nearly all actives have a fitted effect of over 75% in size
Target sequence (Q96KQ7 913-1193 limits assumed): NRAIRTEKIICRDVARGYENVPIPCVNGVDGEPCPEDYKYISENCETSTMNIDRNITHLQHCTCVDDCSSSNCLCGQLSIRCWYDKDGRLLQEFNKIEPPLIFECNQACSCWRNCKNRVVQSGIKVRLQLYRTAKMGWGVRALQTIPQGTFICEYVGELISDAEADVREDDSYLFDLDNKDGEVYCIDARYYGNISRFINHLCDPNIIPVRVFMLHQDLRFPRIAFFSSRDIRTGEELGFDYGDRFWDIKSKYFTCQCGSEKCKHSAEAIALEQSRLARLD
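Chemiluminescent proximity detection of H3K9 monomethylation, read after 10 min bead incubation in the dark. Reaction: 20 nM G9a, 500 nM biotin-H3K9 peptide, 20 uM SAM cofactor, 2 h, room temperature, following 15 min enzyme-compound preincubation.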
VDR inhibitor = inhibitors of human vitamin D receptor; Potency, µM, for inactives: max response, negative = inhibition, hits mostly inhibitors; 400,000 tested, 0.93% active; VDR-SRC2-3 peptide fluorescence polarization, 2 h; AID 504847; P11473; note: % is set by controls: 0 for no effect and ±100 for the full control effect
Target sequence (P11473 whole entry, looked up): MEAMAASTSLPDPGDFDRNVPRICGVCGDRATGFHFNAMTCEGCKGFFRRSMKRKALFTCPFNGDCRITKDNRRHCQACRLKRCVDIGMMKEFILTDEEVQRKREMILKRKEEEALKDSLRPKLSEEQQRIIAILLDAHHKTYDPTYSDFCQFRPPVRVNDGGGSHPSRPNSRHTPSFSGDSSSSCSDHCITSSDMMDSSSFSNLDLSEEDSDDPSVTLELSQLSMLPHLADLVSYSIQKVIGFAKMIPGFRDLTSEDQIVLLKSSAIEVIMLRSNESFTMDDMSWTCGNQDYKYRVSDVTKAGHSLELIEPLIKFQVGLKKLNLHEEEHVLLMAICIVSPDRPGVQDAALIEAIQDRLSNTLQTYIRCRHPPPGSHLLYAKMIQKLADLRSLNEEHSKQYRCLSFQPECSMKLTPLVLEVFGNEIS
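Compounds are added to VDR with labelled SRC2-3 coactivator peptide and held 2 h at room temperature. Inhibition of the VDR–peptide interaction is then read as a change in fluorescence polarization.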
Sfp PPTase inh = Sfp phosphopantetheinyl transferase inhibition; Biochemical Sfp PPTase activity, qHTS; Potency, µM, for inactives: largest response in the series, negative = inhibition, actives largely listed as inhibitors; 310,000 tested, 3.5% active;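 note: the enzyme is Sfp with the accession as filed and its product quenches rhodamine fluorescence; 0% = enzyme reaction without inhibitor and -100% = no enzyme wells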
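Step 1, compound plus 15 nM Sfp-PPTase, 15 min, room temperature. Step 2, add rhodamine-CoA (5 uM) and BHQ-2-YbbR (12.5 uM). Step 3, read 525/598 nm fluorescence at 0 and 30 min.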
* marks the source's active call; other numbers are inactive results; [ ] = dose if it differs, or a comment. The full list was thinned out, with hits kept by preference. Calls come from the whole dose curve; as a rule, active = well fitted curve in the direction sought with a large enough effect; inconclusive = small, poorly fitted or top-dose-only effect, or another doubt; inactive = no such curve, though single readings can be large; an effect the other way counts as inactive or inconclusive. Potency is the fitted concentration of half-maximal effect.

Results for Cc1ccccc1N(C)S(=O)(=O)c1nnc(NC(=O)c2ccco2)s1 ?
GRP78 ERSR act: -3.3%; ALOX12 inh: 1.6%; G9a inh: 1.78µM*; VDR inhibitor: -24.5%; Sfp PPTase inh: 1.4%

What do the screens show for `COc1ccc(N2CCN(C(=O)c3nc(SC)ncc3Cl)CC2)cc1`?
GRP78 ERSR act: -0.6%; ALOX12 inh: -22.2%; G9a inh: 10µM*; VDR inhibitor: 10.3%

How did CCCc1ccc(C(=O)NNc2cc(Cl)ccc2Cl)cc1 do in these assays?
GRP78 ERSR act: 0.0%; ALOX12 inh: inconclusive; G9a inh: inconclusive; VDR inhibitor: -2.7%; Sfp PPTase inh: -3.0%

Results for Cc1ccc(-c2cc(C(F)F)n3nc(C)c(Br)c3n2)cc1 ?
ALOX12 inh: -26.0%

How did COc1ccc(CCC(=O)N(C)CC(=O)Nc2ccc(N3CCOCC3)cc2)cc1 do in these assays?
GRP78 ERSR act: -8.0%; ALOX12 inh: -14.3%; G9a inh: 24.8%[59 µM]; VDR inhibitor: -19.6%; Sfp PPTase inh: 27.3%

Results for COc1ccc(/C=C/C(=O)c2ccc(Cl)s2)cc1O ?
GRP78 ERSR act: 8.0%; ALOX12 inh: inconclusive; G9a inh: inconclusive; VDR inhibitor: 79.4µM*; Sfp PPTase inh: -1.8%

How did O=C(CCCN1CCOCC1)c1ccc2c(c1)OCCO2 do in these assays?
GRP78 ERSR act: -6.1%; ALOX12 inh: -6.8%; G9a inh: 11.8%[59 µM]; VDR inhibitor: -19.4%; Sfp PPTase inh: 7.0%

How did COc1ccc(NC(=O)CCS(=O)(=O)c2cc3c4c(c2)CCN4C(=O)CC3)cc1OC do in these assays?
GRP78 ERSR act: -2.5%; ALOX12 inh: inconclusive; G9a inh: -28.9%[59 µM]; VDR inhibitor: -1.0%

How did COC(=O)c1ccc(NC(=S)NNC(=O)CC(C)C)cc1 do in these assays?
GRP78 ERSR act: 3.7%; ALOX12 inh: -17.1%; G9a inh: 10µM*; VDR inhibitor: -19.9%; Sfp PPTase inh: 44.7µM*

How did CC(=O)c1cnn(-c2cc(NC3CCCC3)nc(-c3ccccc3)n2)c1C do in these assays?
ALOX12 inh: 73.5%

What do the screens show for `O=C(Nc1nccs1)[C@@H]1C[C@H](c2ccc(F)cc2)N(Cc2ccccc2Cl)C1`?
ALOX12 inh: 4.7%[176 µM]

Results for CCN(Cc1cc2cc(C)ccc2[nH]c1=O)S(C)(=O)=O ?
ALOX12 inh: -0.6%

What do the screens show for `COC(=O)C1=C(Nc2ccccc2NC(=O)c2ccccc2C(=O)O)CSC1`?
GRP78 ERSR act: 4.9%; ALOX12 inh: 162.5%; G9a inh: -19.5%; VDR inhibitor: -20.1%; Sfp PPTase inh: 44.7µM*

How did NS(=O)(=O)c1ccc(NS(=O)(=O)c2cccs2)cc1 do in these assays?
GRP78 ERSR act: -4.1%; ALOX12 inh: 14.1%; G9a inh: -33.4%[12.7 µM]; VDR inhibitor: -1.3%; Sfp PPTase inh: 12.3%

Results for CSc1ccc(CN2CCCN(C)CC2)cc1 ?
GRP78 ERSR act: -3.3%; ALOX12 inh: inconclusive; G9a inh: 10µM*; VDR inhibitor: -18.0%; Sfp PPTase inh: -4.5%

Results for CC1=NN(Cc2ccccc2)C(=O)/C1=C\c1ccc(N(C)C)cc1 ?
GRP78 ERSR act: -4.7%; ALOX12 inh: 0.0%; G9a inh: 11.2µM*; VDR inhibitor: 1.2%; Sfp PPTase inh: 4.7%

Results for O=C(O)c1cc(-c2cccs2)nn1-c1ccc(F)cc1 ?
GRP78 ERSR act: -1.8%; ALOX12 inh: -12.4%; G9a inh: 44.7µM*; VDR inhibitor: 2.7%; Sfp PPTase inh: 18.8%

Results for CCNC(=O)/C=C/c1ccc(OC)cc1 ?
ALOX12 inh: 26.4%

Results for O=C1NN(c2ccc(Cl)cc2)C(=O)/C1=C\c1ccc(-c2cccc(C(=O)O)c2)o1 ?
GRP78 ERSR act: -1.8%; ALOX12 inh: 39.8µM*; G9a inh: 15.8µM*; VDR inhibitor: inconclusive; Sfp PPTase inh: -2.7%

Results for CN(C)CCCN(C(=O)c1ccc(S(=O)(=O)N2CCc3ccccc32)cc1)c1nc2c(Cl)cccc2s1 ?
GRP78 ERSR act: -4.8%; ALOX12 inh: inconclusive; G9a inh: 39.8µM*; VDR inhibitor: -0.7%; Sfp PPTase inh: inconclusive

What do the screens show for `CCOC(=O)c1c(-c2ccc(C)o2)csc1NC(=O)CSc1nncs1`?
GRP78 ERSR act: 0.4%; ALOX12 inh: -18.9%; G9a inh: 10µM*; VDR inhibitor: inconclusive; Sfp PPTase inh: 7.94µM*

How did CCn1c(C(C)NC(=O)c2cccc(C)c2)n[nH]c1=S (configuration not stated) do in these assays?
GRP78 ERSR act: 0.3%; ALOX12 inh: 1.3%; G9a inh: 44.7µM*; VDR inhibitor: 12.8%; Sfp PPTase inh: -4.7%

What do the screens show for `O=C(N/N=C1\CCc2ccccc21)c1ccccc1O`?
GRP78 ERSR act: -13.1%; ALOX12 inh: -11.9%; G9a inh: -5.9%[59 µM]; VDR inhibitor: -4.9%; Sfp PPTase inh: -9.0%

Results for Cn1c(NCCO)nc2c1c(=O)n(Cc1ccccc1F)c(=O)n2C ?
ALOX12 inh: 131.7%

Results for CN1CCN(/N=C/c2ccc(-c3ccccc3)cc2)CC1 ?
GRP78 ERSR act: 1.9%; ALOX12 inh: -3.4%; G9a inh: 70.8µM*; VDR inhibitor: 10.5%; Sfp PPTase inh: -14.2%

What do the screens show for `Cc1cc(N2CCN(C)CC2)nc(=S)[nH]1`?
GRP78 ERSR act: -1.0%; ALOX12 inh: 1.9%; G9a inh: 39.8µM*; VDR inhibitor: -5.8%; Sfp PPTase inh: 50.1µM*

What do the screens show for `c1csc(CNc2nc(-c3ccoc3)nc3ccccc23)c1`?
GRP78 ERSR act: -3.1%; ALOX12 inh: 10µM*; G9a inh: inconclusive; VDR inhibitor: 22.4µM*; Sfp PPTase inh: inconclusive

What do the screens show for `O=C(O)CCc1ccc(-c2ccccc2)o1`?
GRP78 ERSR act: 2.6%; ALOX12 inh: inconclusive; G9a inh: inconclusive; VDR inhibitor: 20µM*; Sfp PPTase inh: -80.1%

Results for Cc1ccc(CNC(=O)c2cc(=O)c3c(C)cc(C)cc3o2)cc1 ?
ALOX12 inh: -20.9%

Results for COc1cccc(CNC(=O)c2c[nH]n3c(=O)c(Cl)c(C)nc23)c1 ?
GRP78 ERSR act: -2.6%; ALOX12 inh: -17.9%; G9a inh: 44.7µM*; VDR inhibitor: inconclusive; Sfp PPTase inh: -12.7%

How did COc1ccc2c(C)cc(SCC(=O)NC3CCCCC3)nc2c1 do in these assays?
GRP78 ERSR act: -2.5%; ALOX12 inh: -14.1%; VDR inhibitor: -12.4%

How did Cc1ccc(/C=C/C(=O)OCC(=O)N(CC(C)C)c2c(N)n(Cc3ccccc3)c(=O)[nH]c2=O)o1 do in these assays?
GRP78 ERSR act: -0.7%; ALOX12 inh: -15.0%; G9a inh: -6.8%[0.501 µM]; VDR inhibitor: -13.2%
